Assay outcomes from PubChem.
This is a sample that favours compounds with a hit; in the whole collection about 2.2% have one here.
TWEAK-Fn14 inh: inhibitors of TWEAK-Fn14 interaction signaling; inhibition, % at 10 µM; AID 1159606; 360,000 tested, 2% active; TWEAK-stimulated Fn14 reporter cells, luciferase luminescence, 8 h; in the data active means inhibition above about 50%
TROY signal inh: TROY signaling inhibition; Q293 LMP1-TROYcd NF-kB luciferase reporter, 4 h; inhibition, % at 10 µM; 360,000 tested, 0.98% active; AID 1347056;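 active means compounds whose plate-normalised and pattern-corrected inhibition of the luciferase reporter signal at the single screening dose is 50% or more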
HSP90 refold inh: blocks HSP90-mediated luciferase refolding in reticulocyte lysate; Rabbit reticulocyte lysate, luciferase refolding luminescence, 3 h; inhibition, % at 5.6 µM; 290,000 tested, 0.91% active; AID 1789;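 active means inhibition above the screen-wide mean plus 3 SD, computed separately per campaign, cut at about 16% in these data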;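 further: inhibitors lower the luminescence because luciferase stays unfolded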
LGR2 inh: blocks bursicon-induced cAMP signaling via Drosophila LGR2; HEK293 LGR2, CRE-luciferase, bursicon-stimulated, 4 h; inhibition, % at 9.99 µM; 380,000 tested, 0.35% active; AID 720647;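 active means drop in luminescence signal, shown as inhibition above about 50% in the replicate tests, limit read from the data, passing the limit was not always enough; inconclusive means probably only some replicates passing the limit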;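 further: agonist challenge used bursicon conditioned medium at about half maximal strength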
Numbers stand for hits; i = inactive; ? = inconclusive; nt = not tested or not shown; ! = a repeat was not active.

SMILES | TWEAK-Fn14 inh | TROY signal inh | HSP90 refold inh | LGR2 inh
CC(C)n1cnc2c(Nc3cccc(F)c3)nc(NCCO)nc21 | i | i | nt | i
COCC(=O)Nc1ccc2c(c1)C(=O)N(C)C[C@H](OC)[C@H](C)CN(C(C)=O)[C@@H](C)CO2 | nt | nt | nt | i
CN(C)CCCNc1nc(-c2ccccc2)nc2ccccc12 | i | i | i | i
C[C@@H]1CN([C@H](C)CO)C(=O)c2cccc(NC(=O)CCCCCC(=O)Nc3ccccc3N)c2O[C@H]1CN(C)C | nt | nt | nt | i
CN1C(=O)NC(NC(=O)c2ccco2)(C(F)(F)F)C1=O (stereo not drawn) | i | i | i | nt
COc1cccc(C#Cc2ccc([C@@H]3[C@@H](CO)N(C(=O)C4CCC4)[C@H]3C#N)cc2)c1 | nt | nt | nt | 100
C[C@@H]1CN([C@@H](C)CO)C(=O)Cc2cc(NC(=O)CCN3CCOCC3)ccc2O[C@H]1CN(C)C | nt | nt | nt | i
O=C(CSc1nnc(-c2ccccc2Br)o1)N1CCOCC1 | i | i | i | i
CCS(=O)(=O)c1ccc2oc(=O)c(/C=C(\O)c3ccc(Cl)cc3)nc2c1 | i | i | i | i
O=C(Nc1ccc2c(c1)OCCO2)c1cccc(Br)c1 | i | i | i | i
CCC(=O)Nc1ccc(Cl)c(-c2nc3ncccc3o2)c1 | i | i | i | i
Cc1ccc(S(=O)(=O)NCCn2nc(C)cc2C)cc1 | 90.5 | i | i | i
COc1ccc(S(=O)(=O)N(C)CC(=O)Nc2ccccc2C(F)(F)F)cc1OC | 74 | nt | i | nt
c1ccc(-n2nnnc2-n2cnc3ccccc32)cc1 | 54 | i | i | i
CC(C)NC(=O)N[C@H]1CC[C@@H](CCNS(=O)(=O)c2ccc(F)cc2)O[C@@H]1CO | nt | nt | nt | i
COC(=O)[C@H]1[C@H](CO)[C@H]2Cn3c(ccc(-c4cccc(F)c4)c3=O)[C@H]2N1Cc1ccccn1 | nt | nt | nt | i
CC(=O)c1ccc(Nc2nc(-c3sc(C)nc3C)cs2)cc1 | 56.0 | i | nt | 97.2
CNC[C@H]1Oc2cc(C#CC(C)(C)O)ccc2S(=O)(=O)N([C@H](C)CO)C[C@@H]1C | nt | nt | nt | i
Cc1nc(N2CCN(c3ccccc3)CC2)[nH]c(=O)c1CCC(C)C | 60 | i | i | i
CCCN(C)C[C@@H]1Oc2ncc(-c3cccnc3)cc2C(=O)N([C@H](C)CO)C[C@H]1C | nt | nt | nt | i
COc1ccc(CN(C)C[C@@H]2Oc3ccc(NC(=O)CCC(F)(F)F)cc3CC(=O)N([C@@H](C)CO)C[C@@H]2C)cc1 | nt | nt | nt | i
O=C(C[C@H]1C[C@@H]2c3cc(NC(=O)Nc4ccccc4F)ccc3O[C@@H]2[C@H](CO)O1)NC1CCCC1 | nt | nt | nt | i
C[C@@H]1CN([C@@H](C)CO)C(=O)Cc2cc(NS(=O)(=O)c3ccccc3)ccc2O[C@H]1CN(C)C | nt | nt | nt | i
CCN1C(=O)c2cccc3c(S(=O)(=O)N(C(=O)c4cccnc4)c4ccc(OC)cc4)ccc1c23 | 62 | i | i | i
O=C(CSc1ccc(-c2nc3ccccc3[nH]2)cn1)Nc1ccc(S(=O)(=O)N2CCCC2)cc1 | 52 | i | i | i
SMILES | TWEAK-Fn14 inh | TROY signal inh | HSP90 refold inh | LGR2 inh
O=C(C[C@@H]1C[C@@H]2c3cc(NC(=O)C4CCOCC4)ccc3O[C@@H]2[C@@H](CO)O1)NCc1cc(F)ccc1F | nt | nt | nt | i
CCNC(=O)C[C@H]1CC[C@H]2[C@@H](COc3ccc(NC(=O)Nc4ccccc4F)cc3C(=O)N2C)O1 | nt | nt | nt | i
CCC(CC)COC(=O)C1=C(C)NC(=O)NC1c1ccc(N(C)C)cc1 (stereo not drawn) | i | i | i | i
CC1C(=O)C(C)C(c2cc(Br)ccc2O)NC1c1cc(Br)ccc1O (stereo not drawn) | i | 63 | nt | i
C#CCOCCOCCOCCNc1nc(N2CCN(C(=O)CCCCCCCCCCNC(=O)[C@H](CCCCN)n3cc(C[C@@H](C)CC)nn3)CC2)nc(N2CCN(C(=O)CCCCCCCCCCNC(=O)[C@@H]([C@H](C)O)n3cc(C)nn3)CC2)n1 | 106 | 90 | nt | nt
Cc1nn(CCc2nn[nH]n2)c2nc(-c3ccc(Br)cc3)cc(C(F)(F)F)c12 | i | 52.9 | i | i
CCCCCCCCCCCCCCCC[n+]1ccccc1 | 77! | 52! | nt | 61!
CCC(=O)Nc1cc(SCCO)cc([N+](=O)[O-])c1 | i | i | i | nt
CC(C)(C)OC(=O)NCCCCCNC(=O)c1nc[nH]c1C(=O)NCc1ccc(CNC(=O)OC(C)(C)C)cc1 | 96 | 64 | nt | nt
O=C(c1ccccc1)n1c(=S)nc2ccccn21 | 82 | 60 | nt | nt
Cc1ccc(Cl)cc1NC1=C/C(=N\S(=O)(=O)c2cccs2)c2ccccc2C1=O | 99.7 | 70.6 | i | 105.5
CCc1n[n+](CC(=O)c2ccccc2)c(N)s1 | 82 | 58 | 52 | 81
CCc1ccc(C(=O)COC(=O)c2n[nH]c3ccccc23)cc1 | 62 | i | i | i
Fc1ccc(-c2csc3ncnc(N4CCc5ccccc5C4)c23)cc1 | i | i | i | i
COc1ccc(OCC(=O)Nn2c(-c3ccc(C)cc3)nc3ccccc3c2=O)cc1 | 72 | 72 | i | i
